# This is a sample that favours compounds with a hit; in the whole collection about 3.7% have one here.
# CHT inh: inhibitors of human choline transporter CHT | CHT-expressing cells, membrane potential dye, choline response; hits give low values | AID 488975, 2010 | B-score at 10 µM | High affinity choline transporter 1 (Homo sapiens), Q9GZV3 | 310,000 compounds, 0.86% hits;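 active = B-score over 3 SD under the library average, and starting fluorescence ratio not unusually high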;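 also: choline stimulus applied at its EC90 after an EC20 pre-addition; B-score computed on integrated fluorescence ratio after choline addition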
# Kir21 inh: inhibitors of mouse Kir2.1 inward-rectifier potassium channel; Inward rectifier potassium channel 2 (Mus musculus), P35561; HEK293-Kir2.1, FluxOR thallium flux fluorescence; hits give low values; B-score at 10 µM; 310,000 compounds, 0.85% hits; AID 1672, 2009;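 active = fluorescence ratio B-score at or below minus 3 SD of library scores, with starting-brightness B-score within 2 SD, cut at about -4.2 in these data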;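 also: channel flux triggered by added potassium and thallium sulfate stimulus; B-score of peak minus minimum fluorescence over baseline after thallium stimulus; more negative B-score means stronger Kir2.1 block with less thallium influx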
# ANO1 block: TMEM16A chloride channel inhibitors, primary screen, cell-based, HTS | Anoctamin-1 (Mus musculus), Q8BHY3 | HEK293 TMEM16A/YFP iodide influx fluorescence, ionomycin | normalized B-score (activity score, 25-100; higher = stronger inhibition) at 10 µM | 310,000 compounds, 1.2% hits;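 active = ratio plate-corrected score three or more library SD toward inhibition, starting fluorescence score within five deviations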;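 also: score derived from kinetic fluorescence span divided by baseline fluorescence per well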
# TMEM16A act: TMEM16A chloride channel activators or potentiators, primary screen, cell-based, HTS | B-score at 10 µM | HEK293 TMEM16A/YFP-H148Q/I152L, iodide quench fluorescence; hits give low values | 340,000 compounds, 0.3% hits | Anoctamin-1 (Mus musculus), Q8BHY3;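 active = fluorescence-ratio B-score plate-corrected deviation score at least 3 library SD below zero, with starting fluorescence score within 5 deviations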;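 also: channel opened by trigger with iodide after compound preincubation; score built on the fluorescence ratio of max minus min over baseline; more negative score means more quench and so TMEM16A activation or potentiation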
# GPR7 antagonist: GPR7 receptor antagonists, primary screen, cell-based, fluorescence, single concentration. Neuropeptides B/W receptor type 1 (Homo sapiens), P48145. GPR7-expressing cells, fluorescence antagonist assay. inhibition, % at 4.4 µM. 290,000 compounds, 1.1% hits. AID 1861, 2009; in the data active = inhibition above about 16%, passing the limit was not always enough;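 also: cells stimulated with the agonist NPW; 0% = agonist with vehicle and 100% = vehicle without agonist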
# Target sequence (P48145 whole entry, looked up): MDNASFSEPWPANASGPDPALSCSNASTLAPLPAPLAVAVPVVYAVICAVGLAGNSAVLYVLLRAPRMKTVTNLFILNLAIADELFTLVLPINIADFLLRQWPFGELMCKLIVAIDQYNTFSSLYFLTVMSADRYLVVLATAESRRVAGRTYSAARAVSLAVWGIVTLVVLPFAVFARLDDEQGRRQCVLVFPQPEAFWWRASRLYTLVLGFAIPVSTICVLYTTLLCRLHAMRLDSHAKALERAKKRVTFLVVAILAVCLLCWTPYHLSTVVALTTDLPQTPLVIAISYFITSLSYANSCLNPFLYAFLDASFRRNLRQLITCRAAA
# CHT PAM: CHT positive allosteric modulators, primary screen, cell-based, membrane potential dye, choline EC20. High affinity choline transporter 1 (Homo sapiens), Q9GZV3. CHT-expressing cells; hits give high values; LV-AA mutant CHT in HEK293 cells. B-score at 10 µM. 310,000 compounds, 0.49% hits. AID 488977, 2010;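 active = initial fluorescence not abnormally high and integrated response B-score, plate-corrected, over 3 SD above library mean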
# CHT activ conf: CHT activators, confirmation, cell-based, membrane potential dye, duplicate; activation, % at 10 µM; CHT-expressing cells, membrane potential dye fluorescence (FDSS); % of choline EC20–EC90 response window; HEK293 expressing CHT LV-AA mutant; choline added at its EC20; shares compounds with CHT PAM; 2,500 compounds, 91% hits;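 active = primary screen active, with duplicate mean activation above negative control mean plus 3 SD, cut at about 11% in these data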
# HEK293 MP dye: membrane potential response in parental HEK293 cells, counter-screen for CHT activator project, cell-based, membrane potential dye | shares compounds with CHT PAM | membrane potential dye fluorescence (FDSS); measured after EC20 choline addition | ratio readout change at 10 µM, hits read low | 2,500 compounds, 62% hits | AID 623908, 2012;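 active = duplicate-averaged ratio beyond 3 SD from buffer wells, up or down, though filed actives are nearly all decreases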
# TMEM16A reconf: TMEM16A chloride channel inhibitors, confirmation, cell-based, re-confirmation; shares compounds with ANO1 block; HEK293 TMEM16A/YFP-H148Q, iodide quench fluorescence; ionomycin added to raise cell calcium; inhibition, % at 10 µM; 2,300 compounds, 39% hits; AID 652189, 2013;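 active = mean duplicate percent inhibition, scaled so buffer wells are 0 and the reference blocker 100, over three buffer SD above buffer mean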
# HEK293 Ca mobil: calcium mobilization in TMEM16A/YFP HEK293 cells, confirmation, counter-screen for TMEM16A inhibitor project | 2,300 compounds, 2% hits | shares compounds with ANO1 block | calcium response (% of ionomycin), % at 10 µM | AID 652231, 2013 | Fluo4 calcium mobilization;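 active = duplicate-averaged calcium signal over 20% of the ionomycin maximum, relative to buffer baseline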;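 also: each well's signal is peak minus trough fluorescence divided by its pre-addition baseline; 0% = buffer wells and 100% = ionomycin wells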
# YFP-HEK293 quench: iodide YFP quench changes in parental YFP-HEK293, counter-screen for TMEM16A inhibitor project, cell-based | shares compounds with ANO1 block | ionomycin | YFP ratio F(max-min)/F0 at 10 µM | 2,300 tested, under 10 active | AID 652233, 2013;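 active = yellow fluorescent protein signal ratio exceeding the buffer control mean by over 5 SD of those controls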;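 also: ratio is mean of duplicate wells from kinetic YFP trace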
# ClC-1 rat inh: ClC-1 chloride channel inhibition, selectivity assay for TMEM16A inhibitor project, cell-based, voltage-dependent ClC-1. ratio percent, % at 10 µM. shares compounds with ANO1 block. AID 652236, 2013. CHO ClC-1-YFP, iodide influx fluorescence quench; iodide control reads 0, buffer control 100. 2,300 tested, under 10 active;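 active = duplicate-mean ratio percent above the mean of iodide-only control wells, which defines zero, plus 5 of their SD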;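 also: higher percent means stronger block of ClC-1 iodide influx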
# * hit, by the source's call; i = inactive; . = not tested or not shown.
SMILES,CHT inh,Kir21 inh,ANO1 block,TMEM16A act,GPR7 antagonist,CHT PAM,CHT activ conf,HEK293 MP dye,TMEM16A reconf,HEK293 Ca mobil,YFP-HEK293 quench,ClC-1 rat inh
CCOC(=O)/C(C#N)=C/c1c(N2CCN(c3ccc(OC)cc3)CC2)nc2c(C)cccn2c1=O,i,-0.02,i,i,-11.0,i,.,.,.,.,.,.
C/C(=C\C(=O)c1ccc(C)cc1)NCc1ccc(F)cc1,i,-1.28,100*,i,2.2,i,.,.,i,i,-1.03,-19.0
CCOC(=O)C1C(=O)C(=O)N(C2CCCCC2)C1C(=O)OCC (stereo unspecified),.,.,.,i,.,.,.,.,.,.,.,.
CCN(CC)S(=O)(=O)c1cc(C(=O)OCC(=O)Nc2cccc(S(=O)(=O)N(C)C)c2)ccc1F,i,0.64,25*,i,-11.6,14.6*,22.0*,i,i,i,-1.07,5.0
S=C(NCc1ccco1)NC1CCCc2ccccc21 (stereo unspecified),i,-0.26,i,i,4.7,i,.,.,.,.,.,.
CCn1cc(C(=O)OCC(=O)OC2CC(C)CCC2C(C)C)c(=O)c2ccc(C)nc21 (stereo unspecified),i,-2.91,25*,i,-7.3,i,30.9*,i,i,i,-1.26,-10.5
Cc1cccc2nc(-c3cccnc3)c(Nc3ccccc3)n12,i,-1.2,100*,i,-4.3,11.6*,27.6*,-29*,35.0%*,i,-0.985,-25.5
CCOc1ccc(CN(C)c2ccc(S(=O)(=O)N3CCN(C)CC3)cc2[N+](=O)[O-])cc1OC,.,.,.,i,.,.,.,.,.,.,.,.
CCN1/C(=C/C=C/C=C/C=C/c2sc3ccccc3[n+]2CC)Sc2ccccc21,i,0.83,i,i,2.1,9.61*,28.6*,-35.4*,45.0%*,i,-0.875,-17.5
NC(N)=N/N=C/c1ccc2cccc(OCc3ccccc3)c2n1,i,-5.26*,25*,i,-5.9,6.31*,14.1*,i,i,i,-1.01,-13.5
COC(=O)C(NC(=O)c1ccc(F)cc1)(Nc1ncc(S(=O)(=O)c2ccc([N+](=O)[O-])cc2)s1)C(F)(F)F (stereo unspecified),i,1.49,i,i,-0.5,i,.,.,.,.,.,.
Cc1ccc(C(c2nnnn2C2CCCCC2)N(C)C2CCCCC2)cc1 (stereo unspecified),i,-0.01,25*,i,1.8,i,6.3,i,i,i,-1.12,-8.0
CCOC(=O)c1c(NC(=O)CSc2nc3ccccc3o2)sc(C(C)=O)c1C,i,-0.89,100*,i,-5.2,9.07*,11.8*,i,21.5%*,i,-1.07,-3.0
COc1ccc(C2Nc3ccccc3C(=O)N2c2ccc(C)cc2)cc1Cn1cc([N+](=O)[O-])cn1 (stereo unspecified),i,1.96,i,i,-8.0,i,.,.,.,.,.,.
Cc1cccc(OCCC(=O)Nc2ccc(C)c(S(=O)(=O)N3CCCCC3)c2)c1,i,0,25*,i,-12.2,i,.,.,34.0%*,i,-1.12,-13.0
CC(=O)c1ccccc1NC(=O)COC(=O)c1cc2ccccc2[nH]1,.,.,.,i,.,.,.,.,.,.,.,.
c1ccc(C[n+]2cccc3c4ccccc4ccc32)cc1,i,-0.01,25*,i,-11.3,6.44*,77.0*,-74.6*,i,i,-1.1,-2.0
CC1CCN(S(=O)(=O)c2cccc(C(=O)O)c2)CC1,i,-0.01,100*,i,-4.0,i,.,.,i,i,-0.988,-6.5
O=C(NCCN1CCOCC1)c1ccc2c(c1)N(Cc1ccccc1F)C(=O)c1ccccc1S2(=O)=O,i,-0.75,i,i,-5.0,i,.,.,.,.,.,.
COc1cc(C(C)=O)ccc1Oc1ccc(S(=O)(=O)N2CCOCC2)cn1,.,.,.,i,.,.,.,.,.,.,.,.
Cc1sc2nc(SCc3ccc(C(=O)O)cc3)n(Cc3ccco3)c(=O)c2c1C,i,1.75,25*,i,-10.9,6.73*,31.6*,i,30.5%*,i,-1.01,-24.5
CCOC(=O)/C=C1\SC(C)C(=O)N1CC(=O)N(CCC#N)c1ccccc1 (stereo unspecified),.,.,.,i,.,.,.,.,.,.,.,.
O=S(=O)(NC1CCCC1)c1cc(F)ccc1F,i,-1.42,i,i,-7.2,i,.,.,.,.,.,.
COc1ccc(C(=O)NCCc2cccc(Cl)c2)cc1OC1CCN(C(C)=O)CC1,i,-1.11,i,i,8.3,i,.,.,.,.,.,.
O=C(Nc1ccnn1C1CCN(CCCc2ccccc2)CC1)c1cccc(F)c1,i,-0.12,i,i,12.7,i,.,.,.,.,.,.
CCCCC(=O)Oc1c(S(=O)(=O)c2ccccc2)c(C)nn1C(C)(C)C,i,-0.03,25*,i,-3.1,i,.,.,i,i,-0.931,-4.5
Cc1cccc(-n2c(Cc3cc(=O)[nH]c(=O)[nH]3)nnc2SCC(=O)N2CCc3ccccc32)c1,i,-0.73,i,i,-2.2,i,.,.,.,.,.,.
CCN(CC)CCNC1=NCCn2c1cc1cc(OC)ccc12,i,0.44,25*,i,2.5,8.15*,60.3*,-50.9*,i,i,-0.978,-12.0

# Screens as filed in PubChem.
